# Screens as filed in PubChem.
# This is a sample that favours compounds with a hit; in the whole collection about 1.4% have one here.
# mIDH1 inhibitor – human IDH1 R132H inhibition; 390,000 compounds, 0.093% hits; Potency, µM (series often up to 76.6 µM), actives largely listed as inhibitors; IDH1-R132H enzyme, NADPH consumption, diaphorase/resazurin fluorescence; also: nearly all actives have a fitted effect of over 65% in size
#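 IDH1-R132H (0.5 ug/mL) preincubated 30 min with compound, then NADPH (0.016 mM) and alpha-KG (2 mM) added; 80 min at RT, pH 7.5. Remaining NADPH coupled via diaphorase/resazurin to fluorescence (540/590 nm); concentration-response curves normalized to no-enzyme control.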
# GLS inhibitor – blocks human kidney-isoform glutaminase activity; Potency, µM (highest dose often 45.5 µM), most hits filed as inhibitors; O94925; 410,000 compounds, 0.21% hits; GLS enzymatic activity, qHTS titration
#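 hKGA in 45 mM KH2PO4 pH 8.2, 0.02% Tween-20 with pin-transferred compounds; 1 mM L-glutamine (stock) plus glutamate oxidase/HRP/Amplex Red coupling added. Fluorescence read initially and after 30 min at RT.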
# TrxR1 substrate – is turned over as a substrate by rat TrxR1; O89049; purified TrxR1 substrate turnover, NADPH consumption readout; Potency, µM (top dose mostly 114 µM); 390,000 compounds, 0.01% hits; also: nearly all actives have a fitted effect of over 50% in size
#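 Rat TrxR1, dispensed at 90 nM, was prereduced with 400 uM NADPH (final) for 5 min at ~22 deg C, then incubated with compound 15 min before 400 uM selenite. A first-read NADPH fluorescence drop versus no-compound background flagged substrates.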
# PKM2 activator – activators of human pyruvate kinase M2 | P14618 | 260,000 compounds, 0.34% hits | purified PKM2, Kinase-Glo ATP luminescence, activation; response scale: 0% is enzyme alone, no compound | Potency, µM (highest dose often 57.5 µM), usual class: activators | AID 1631; also: nearly all actives have a fitted effect of over 55% in size
# Target sequence (P14618 whole entry, looked up): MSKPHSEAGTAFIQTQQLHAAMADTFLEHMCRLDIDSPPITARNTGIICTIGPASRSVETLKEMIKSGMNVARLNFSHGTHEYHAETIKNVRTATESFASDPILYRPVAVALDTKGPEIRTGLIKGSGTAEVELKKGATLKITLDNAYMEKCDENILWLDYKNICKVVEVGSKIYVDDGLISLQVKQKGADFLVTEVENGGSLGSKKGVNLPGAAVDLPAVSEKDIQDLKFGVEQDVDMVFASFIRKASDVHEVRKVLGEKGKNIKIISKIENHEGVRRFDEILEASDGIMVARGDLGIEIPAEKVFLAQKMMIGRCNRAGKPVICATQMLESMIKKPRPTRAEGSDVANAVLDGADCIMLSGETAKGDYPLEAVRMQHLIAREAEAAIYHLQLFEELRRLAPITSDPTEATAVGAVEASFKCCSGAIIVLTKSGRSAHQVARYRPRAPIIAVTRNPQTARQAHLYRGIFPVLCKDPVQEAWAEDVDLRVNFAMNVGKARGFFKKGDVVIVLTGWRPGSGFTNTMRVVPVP
#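 Kinase-Glo luminescence reports ATP generated from ADP (0.1 mM) and PEP (0.5 mM) by purified hPK-M2 after 1 h at room temperature, pH 7.2 imidazole buffer; intermediate enzyme activity allows detecting inhibitors and activators.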
# LDHA inh – blocks human lactate dehydrogenase A. activity change, % (values are at about 110 or 230 µM). AID 1347041. P00338. 480,000 compounds, 0.15% hits. purified LDHA, NADH/diaphorase-resazurin fluorescence; hits give low values; in the data active = activity change below about -30%; inconclusive = mostly about -25% to -30%
#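 Resorufin fluorescence (ex540/em590), read at 0 and 20 min after diaphorase/resazurin addition, reports the NADH left after a 5 min room-temperature reaction of 2 nM human LDH5 with 0.06 mM NADH and 0.2 mM pyruvate.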
# TrxR1 inh-1 – rat TrxR1 inhibition; O89049; recombinant rTrxR1, NADPH fluorescence consumption, selenite substrate; Potency, µM (top dose mostly 114 µM), actives largely listed as inhibitors; 390,000 compounds, 1% hits; AID 588453; also: nearly all actives have a fitted effect of over 65% in size
#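 Rat TrxR1 (90 nM in the dispensed reagent) was pre-reduced with 400 uM NADPH for 5 min at room temperature, then incubated with compound for 15 min. After 400 uM selenite was added, NADPH fluorescence (Ex 340/Em 450 nm) was followed for 8 min.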
# TRb SRC2 Alpha – TRb-SRC2 (human) interaction inhibition | 30 compounds, 50% hits | AID 2444 | Potency, µM | shares compounds with TrxR1 inh-1 | AlphaScreen TRb LBD-SRC2 peptide binding, luminescence; calls by dose curve
# HepG2 viability – reduces HepG2 viability in TRb-SRC2 counter-screen | shares compounds with TrxR1 inh-1 | Potency, µM | 40 compounds, 50% hits | HepG2 viability, ATP luminescence (CellTiter-Glo), 72 h; calls by dose curve
# AR-SRC2 inh – AR-SRC2 (human) interaction inhibition, selectivity. 25 tested, under 10 active. shares compounds with TrxR1 inh-1. calls only. AR-LBD Tx-SRC2-3 fluorescence polarization, 3 h. AID 2448; call rule not given here
# PPARg-DRIP2 inh – selectivity of TRb-SRC2 inhibitors: human PPARgamma coactivator binding inhibition; shares compounds with TrxR1 inh-1; PPARg LBD / Texas Red DRIP-2 peptide, fluorescence polarization, 3 h; Potency, µM; 25 tested, under 10 active; AID 2449; calls by dose curve
# VDR-SRC2 FP sel – VDR-SRC2 (human) interaction inhibition, selectivity. shares compounds with TrxR1 inh-1. VDR LBD/SRC2-3 peptide, fluorescence polarization, 3 h. Potency, µM. 25 tested, under 10 active; calls by dose curve
# TRb SRC2 FluoFP – disrupts human TRb binding to fluorescein-SRC2 peptide; shares compounds with TrxR1 inh-1; TRb LBD / fluorescein-SRC2 peptide, fluorescence polarization; Potency, µM; 20 tested, under 10 active; call rule not given here
# GR counterassay – inhibits human glutathione reductase in TrxR1 counterassay. shares compounds with TrxR1 inh-1. purified GR, DTNB reduction absorbance 405 nm kinetic. activity change, negative = inhibition, % at 57.1 µM. 55 tested, under 10 active. AID 652020
# TrxR1 inh-2 – blocks rat thioredoxin reductase 1 in hit validation. shares compounds with TrxR1 inh-1. recombinant TrxR1, NADPH fluorescence consumption, selenite substrate. Potency, µM, hits mostly inhibitors. 55 compounds, 50% hits. AID 652023
# TrxR1 insulin – TrxR1 inhibitors: insulin reduction mechanism-of-action test; 55 compounds, 20% hits; shares compounds with TrxR1 inh-1; Potency, µM; TrxR1 Trx-coupled insulin reduction, NADPH absorbance 340 nm; AID 652037;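 active = compounds with a measured potency under 100 micromolar; inconclusive = filed, but no rule given; inactive = potency at or above that, or unmeasurable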
# TrxR1 inh-3 – rat thioredoxin reductase 1 inhibition, DTNB assay | shares compounds with TrxR1 inh-1 | purified TrxR1, DTNB reduction, A412 | Potency, µM | 55 compounds, 90% hits;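 active = a half-inhibiting concentration could be measured and was below 100 µM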
# Hits are given with their value; 0 = inactive; ? = inconclusive; - = no result given. Unless noted, calls follow the shape of the dose curve; as a rule, active = well fitted curve in the direction sought with a large enough effect; inconclusive = small, poorly fitted or top-dose-only effect, or another doubt; inactive = no such curve, though single readings can be large; an effect the other way counts as inactive or inconclusive.
SMILES,mIDH1 inhibitor,GLS inhibitor,TrxR1 substrate,PKM2 activator,LDHA inh,TrxR1 inh-1,GR counterassay,TrxR1 inh-2,TrxR1 insulin,TrxR1 inh-3,others
Cc1cc(C(=O)OCC(=O)NC(=O)C2CCCCC2)ccc1[N+](=O)[O-],-,-,0,-,0,0,-,-,-,-,TRb SRC2 Alpha=0;HepG2 viability=?;TRb SRC2 FluoFP=0
COc1cc(/C=C2/C(=O)NN(c3cccc(F)c3)C2=O)ccc1OC(=O)c1ccco1,0,?,0,?,0,28µM,0,?,0,6.8µM,
CCN(C(C)C(=O)Nc1ccc(C)cc1)S(=O)(=O)c1cccc2cc(C)cnc12 (stereo not given),-,-,-,-,0,-,-,-,-,-,
Cc1c(Cl)cccc1NC(=O)COc1ncnc2ccc(Br)cc12,-,-,-,-,0,-,-,-,-,-,
COc1ccc(OC)c(C2CCCN2C(=O)NCCn2ccnc2)c1 (stereo not given),-,-,-,-,0,-,-,-,-,-,
CCN(CC)C(=O)COC(=O)c1ccc(S(C)(=O)=O)c([N+](=O)[O-])c1,-,-,-,-,-,-,-,-,-,-,HepG2 viability=?
O=C(O)COc1ccc2c(c1)O/C(=C\c1cccs1)C2=O,0,0,0,0,0,0,-,-,-,-,
Cc1ccc(NC(=O)c2ncoc2-c2ccco2)c(Cl)c1,-,-,-,-,0,-,-,-,-,-,
C=CCc1c(C)c(C#N)c2nc3ccccc3n2c1N1CCCCC1,0,0,0,0,0,0,-,-,-,-,
COC(=O)CNc1ccccc1,-,-,-,-,0,-,-,-,-,-,
O=c1c(Cl)c(Cl)cnn1Cc1nnc(-c2ccc(Cl)cc2)o1,0,0,0,0,0,7.1µM,0,8.4,0,3.4µM,
COc1ccc([N+](=O)[O-])c(S(=O)(=O)c2ccc(Cl)cc2)n1,0,0,0,0,0,0.501µM,0,0.134,26µM,0.041µM,
O=S(NCc1ccccc1)C12CC3CC(CC(C3)C1)C2 (stereo not given),0,0,0,0,0,0,-,-,-,-,
CS(=O)(=O)c1ccc(C(=O)OCC(=O)N2Cc3ccccc3C2)cc1[N+](=O)[O-],-,-,-,-,-,-,-,-,-,-,HepG2 viability=20µM
CC1(C)C2CCC1(C)C(NC(=O)COC(=O)c1ccc(S(C)(=O)=O)c([N+](=O)[O-])c1)C2 (stereo not given),-,-,0,-,0,3.55µM,-,-,-,-,TRb SRC2 Alpha=6.8µM;HepG2 viability=23.4µM;AR-SRC2 inh=0;PPARg-DRIP2 inh=0;VDR-SRC2 FP sel=40µM;TRb SRC2 FluoFP=3.3µM
Cc1ccc(CNC(=O)c2cn(C)c(=O)c3c2c2ccccc2n3C)o1,0,0,0,?,0,15.8µM,0,?,0,1.51µM,
O=C1C2C3C=CC(CC3)C2C(=O)N1/N=C/c1ccc(O)c(O)c1 (stereo not given),0,0,0,0,0,0,-,-,-,-,
Cc1ccc(NC(=O)CCN2C(=O)c3ccccc3Sc3ncccc32)cc1,0,0,0,-,0,11µM,0,9.5,0,0,
NC(=N\N=Cc1ccccc1)/C(N)=N/N=Cc1ccccc1,0,0,0,-,0,0,-,-,-,-,
O=C(COC(=O)c1ccc(C(F)(F)F)cc1)NC(=O)C1CCCCC1,-,-,0,-,0,0,-,-,-,-,TRb SRC2 Alpha=0;HepG2 viability=0;TRb SRC2 FluoFP=0
CCOC(=O)N1CCC(c2cc(=O)n3[nH]cc(C(=O)OC)c3n2)CC1,0,0,0,0,0,0,-,-,-,-,
Cn1nc(C(=O)Nc2ccc(Br)cc2F)c2ccccc2c1=O,-,-,-,-,0,-,-,-,-,-,
CCN1C(Nc2ccccc2)=NC[C@@H]1Cc1ccccc1,0,0,0,0,0,16µM,0,?,0,0.87µM,
CC(=O)Nc1cccc(C(=O)OCC(=O)NC(=O)C2CCCCC2)c1,-,-,0,-,0,0,-,-,-,-,TRb SRC2 Alpha=0;HepG2 viability=0;TRb SRC2 FluoFP=0
